Source: PubChem BioAssay (National Center for Advancing Translational Sciences (NCATS))
GCN5L2 inh = inhibitors of human GCN5L2 histone acetyltransferase; Q92830; GCN5L2 HAT assay, ThioGlo1 CoA-SH fluorescence; Potency, µM (doses to about 58.9 µM), for inactives: at the top dose activity change, negative = inhibition, actives largely listed as inhibitors; 390,000 compounds, 0.21% hits; AID 504327; further: on the % scale 0 is the no-effect control and ±100 the full control effect
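Compounds, pin-transferred from DMSO stocks, meet 20nM GCN5L2 for 15 min before the reaction begins with H3(1-25) peptide (75uM) and acetyl-CoA (70uM). Thiol-reactive ThioGlo1 reports CoA release over 20 min at room temperature.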
NPSR antagonist = blocks cAMP signaling of the human neuropeptide S receptor; Q6W5P4; CHO-NPSR cells, cAMP TR-FRET, antagonist mode; Potency, µM (series often up to 38.3 µM), for inactives: top-dose activity change, negative = inhibition, hits mostly inhibitors; 220,000 compounds, 1% hits; AID 1461; further: on the % scale 0 is the no-effect control and ±100 the full control effect; nearly all actives have a fitted effect of over 50% in size
Target sequence (Q6W5P4 whole entry, looked up): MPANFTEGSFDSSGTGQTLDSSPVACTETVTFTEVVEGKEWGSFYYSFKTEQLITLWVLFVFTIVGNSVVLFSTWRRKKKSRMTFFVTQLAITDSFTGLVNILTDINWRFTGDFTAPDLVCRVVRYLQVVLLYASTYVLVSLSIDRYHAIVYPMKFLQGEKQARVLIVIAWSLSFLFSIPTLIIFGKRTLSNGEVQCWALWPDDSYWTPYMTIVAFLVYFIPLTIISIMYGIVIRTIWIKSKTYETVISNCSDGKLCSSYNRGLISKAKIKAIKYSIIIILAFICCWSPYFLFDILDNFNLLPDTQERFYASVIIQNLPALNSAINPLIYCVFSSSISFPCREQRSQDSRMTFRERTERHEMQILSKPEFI
Sfp PPTase inh = inhibitors of Bacillus subtilis Sfp phosphopantetheinyl transferase | Biochemical Sfp PPTase activity, qHTS | Potency, µM, inactives show largest response in the series, negative = inhibition, usual class: inhibitors | 310,000 compounds, 3.5% hits;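 further: the enzyme is Sfp with the accession as filed and its product quenches rhodamine fluorescence; 0% = enzyme reaction without inhibitor and -100% = no enzyme wells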
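Sfp 15 nM + cpd, 15 min RT; start w/ rhodamine-CoA 5 uM, BHQ-2-YbbR 12.5 uM (final); 50 mM Hepes pH 7.6, 10 mM MgCl2, 0.01% NP-40, 0.01% BSA; read 525/598 nm at 0 and 30 min.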
Epigenetic reg = epigenetic control regulation, reporter derepression; murine LDR cells, GFP reporter derepression, 30 h; Potency, µM (top dose mostly 53.9 µM), for inactives: at the top dose GFP activation, most hits filed as activators; 280,000 compounds, 0.2% hits; AID 1865; further: % of control where 0% means no effect; nearly all actives have a fitted effect of over 60% in size
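Murine LDR cells carrying a silenced, genomically integrated CMV-driven GFP reporter were exposed to compound for 30 hours at 37 C. After PBS washes, GFP-positive cells (20–120 um objects) were counted by laser-scanning microplate cytometry.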
JMJD2E inh = inhibitors of human JMJD2E histone demethylase | JMJD2E catalytic domain, FDH-coupled NADH fluorescence (FDH is formaldehyde dehydrogenase) | Potency, µM (top dose mostly 57.1 µM), for inactives: top-dose activity change, negative = inhibition, usual class: inhibitors | 230,000 compounds, 1.6% hits; active means well fitted inhibition curve with a large enough effect, not every such curve was filed as active; inconclusive means small, poorly fitted or top-dose-only effect, or another doubt; inactive means no such curve, though single readings can be large or run the other way;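 further: 0% = wells with enzyme and -100% = buffer wells without enzyme; nearly all actives have a fitted effect of over 50% in size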
Target sequence (B2RXH2 1-337 limits assumed): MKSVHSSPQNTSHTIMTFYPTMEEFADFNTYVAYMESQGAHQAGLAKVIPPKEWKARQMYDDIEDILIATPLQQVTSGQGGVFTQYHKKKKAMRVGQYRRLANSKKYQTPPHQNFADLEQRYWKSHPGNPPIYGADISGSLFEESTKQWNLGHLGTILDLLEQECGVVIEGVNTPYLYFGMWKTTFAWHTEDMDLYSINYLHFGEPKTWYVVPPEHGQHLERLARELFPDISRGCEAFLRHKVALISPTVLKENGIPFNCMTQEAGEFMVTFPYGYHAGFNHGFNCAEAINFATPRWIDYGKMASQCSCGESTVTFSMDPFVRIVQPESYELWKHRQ
IMPase Li cell = cell-permeable IMPase inhibitors with lithium potentiation. CHO-M1 cells, IP1 TR-FRET (IP-One), carbachol + lithium. Potency, µM (top dose mostly 59.4 µM), inactives show at the highest dose activity, negative = IMPase inhibition, hits mostly inhibitors. 210,000 compounds, 0.35% hits;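 further: IP1 builds up when IMPase is blocked and the TR-FRET signal falls; plate controls were basal vehicle for no effect and high inhibitor control for full effect; nearly all actives have a fitted effect of over 50% in size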
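IP1 accumulation measured by competitive TR-FRET in lysed CHO-M1 cells after 30 min compound exposure at 37C, with a small lithium addition to potentiate weak responses. Hill-equation AC50 from ratio and donor-channel data.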
Active calls of the source: *; ? = inconclusive; · = no result given; ! = repeats disagree; [ ] = remark or other dose. Sampled rows, rich in hits. Any-hit rate of the full collection: about 3.6%. Unless noted, the call rests on the fitted dose curve; in most records, active means well fitted curve in the direction sought with a large enough effect; inconclusive means small, poorly fitted or top-dose-only effect, or another doubt; inactive means no such curve, though single readings can be large; an effect the other way counts as inactive or inconclusive. Potency means the concentration at half of the fitted maximal effect.

SMILES | GCN5L2 inh | NPSR antagonist | Sfp PPTase inh | Epigenetic reg | JMJD2E inh | IMPase Li cell
CN(C)CCCNC(=S)NCC(c1ccc(Cl)cc1Cl)c1c[nH]c2ccccc12 (stereo unspecified) | 0% | · | 50µM* | · | · | ·
C/C(=N\Nc1ncc(Cl)cc1Cl)c1ccc(N2CCOCC2)cc1 | -16% | -10% | 25µM* | -7% | 2% | 10%
CN1CCC(=NNc2ncnc3sc4c(c23)CCCC4)CC1 | -1% | 16% | 10µM* | 2% | -26% | -3%
O=C(NC1CCCC1)c1cc2nc(-c3ccco3)cc(C(F)(F)F)n2n1 | -7% | · | 2% | · | · | ·
Cc1cccc(NC(=S)Nn2cnnc2)c1C | 0% | 13% | 10µM* | -1% | 5% | 1%
O=C(O)/C(=C\c1ccco1)NC(=O)c1cccc2ccccc12 | -3% | -6%[46.1 µM] | 79µM* | 7% | -8% | -5%[38.3 µM]
C=CCN1C(=O)/C(=C\c2ccco2)C(C(=O)OC)=C1C | -8% | -7% | 20µM* | 0% | 3% | 2%
O=c1c2oc3ccccc3c2[nH]c(=S)n1-c1ccc(F)cc1 | -11% | 10µM* | 79µM* | -3% | -24% | 11µM*
Cc1ccc(/C=C/C(=O)c2ccc(O)cc2)cc1 | -3% | -29% | 9% | 2% | -3% | ·
COc1cccc(-c2nc(SCc3cccc(Br)c3)n3[nH]c(=O)cc3n2)c1 | 1% | · | · | 14% | · | ·
Cc1cc(C2N=C(N)Nc3nc4ccccc4n32)c(C)n1-c1ccccc1Cl (stereo unspecified) | -5% | -8%[46.1 µM] | 2.8µM* | ? | 3% | 0%[38.3 µM]
COC(=O)[C@H](Cc1ccccc1)NC(=O)O[C@H]1C(=O)c2cc(OC)ccc2O[C@@H]1c1ccc(OC)c(Br)c1 | · | · | -5% | 1% | ? | 22%
C=C(C)CC(C)(C)C | 0% | · | -1% | · | · | ·
CCc1ccc(NC(=S)Nc2cc(C(=O)O)ccc2N2CC3CC(C2)c2cccc(=O)n2C3)cc1 (stereo unspecified) | -6% | 3% | 56µM* | -3% | ? | -4%
COc1ccccc1N1CCN(C(c2cc3ccc(C)cc3[nH]c2=O)c2nnnn2C2CCCC2)CC1 (stereo unspecified) | -12% | ? | 40µM* | 2% | ? | -3%[38.3 µM]
c1ccc(-c2n[nH]c(-c3ccccn3)n2)cc1 | -12% | -9%[46.1 µM] | 12% | 22µM* | -5% | -2%[38.3 µM]
Cc1ccc(CNc2ccc(-c3nc(-c4ccco4)no3)cc2[N+](=O)[O-])cc1 | -2% | · | · | 1% | · | ·
CC1(C)Cc2ccccc2-c2n[nH]c(=S)n21 | -1% | 2%[46.1 µM] | 45µM* | -7% | -5% | ?
Brc1cnc2nc(SCc3nc4ccccc4[nH]3)[nH]c2c1 | -2% | 2% | 20% | -2% | 5% | ·
Cc1cccc(NC(=O)CN2C(=O)N/C(=C/c3ccc(C)o3)C2=O)c1 | -23% | 9% | 11µM* | 1% | -17% | -5%
CCOC(=O)c1cc(C#N)c(SCC(=O)c2cc(C#N)c(SC)nc2C)nc1C | -6% | ? | 16µM* | 16% | -3% | 8%[38.3 µM]
Cc1ccc(N=C2CSC(=O)N2)cc1 | -5% | 12% | 12% | -1% | -1% | -6%
CCN1CCN(C(=O)c2cc(-c3cccnc3)nc3ccc(Br)cc23)CC1 | -5% | 13%[46.1 µM] | 14% | 4% | -2% | 13µM*
O=C(COC(=O)c1ccc(S(=O)(=O)N2CCCCC2)cc1)NCc1ccco1 | -12% | 6% | 3% | 0% | -4% | 1%
c1ccc(-c2nn[nH]n2)c(Nc2cccc3c2CCCC3)c1 | 18µM* | · | 7% | · | · | ·
SMILES | GCN5L2 inh | NPSR antagonist | Sfp PPTase inh | Epigenetic reg | JMJD2E inh | IMPase Li cell
CC(C)Cc1nn2cc(-c3cccc(Br)c3)nc2s1 | -11% | · | · | -5% | · | ·
CCc1ccc(CNc2ccc(N3CCN(C(C)=O)CC3)cc2)cc1 | -15% | -23%[46.1 µM] | 35µM* | 0% | ? | 45%[38.3 µM]
N=C(N)SCc1ccc(O)c([N+](=O)[O-])c1 | -2% | ? | 79µM* | 1% | -12% | ·
COC(=O)C/C=C\[C@@H](C)[C@@H](/C=N\O[C@@H](C)CN1CCCc2nc(C)c(C)cc21)OC | · | · | 1% | 0%[10.1 µM] | · | ·
C/C(=N/Nc1ccccc1[N+](=O)[O-])c1ccc([N+](=O)[O-])cc1 | -8% | · | 6% | · | · | ·
COc1ccc(NS(=O)(=O)c2ccc(N3CCCC3)c(N)c2)cc1 | -5% | · | -9% | · | · | ·
Nc1c(Cl)ncnc1N/N=C/c1ccccn1 | -6% | -13% | -7% | ? | 20µM* | 11%
CCOc1cc(C(=S)N2CCOCC2)cc(Br)c1OS(=O)(=O)c1ccccc1 | -1% | · | 79µM* | · | · | ·
O=C1C(=O)N(Cc2ccc(Cl)c(Cl)c2)c2ccccc21 | -13% | · | 50µM* | -4% | 2% | 31%
O=[N+]([O-])c1cc2c(cc1CN1CCN(CCOCCO)CC1)OCO2 | -5% | · | 79µM* | · | · | ·
c1ccc(CNc2nc(NCc3ccccc3)c3ccccc3n2)cc1 | -6% | ? | 14µM* | 3% | ? | ·
COc1ccc(S(=O)(=O)CCc2nnc(NC(=O)c3cccs3)s2)cc1 | -10% | -10%[46.1 µM] | -1% | 0% | -1% | ?
Oc1ccc(NCc2cccc(OCc3ccccc3)c2)cc1 | -4% | -8% | ? | ? | 4.5µM* | 12%
O=C(O)Cc1cccc2c(=O)cc(-c3ccccc3)oc12 | · | · | · | · | · | -1%
CC1CCCC(C)N1/N=C/c1cc(Br)c(O)c(Br)c1 (stereo unspecified) | -4% | 5% | 56µM* | 0% | -3% | 5%
O=C(NC1CCCC1)c1c[nH]c2ccc(S(=O)(=O)Nc3cccc(C(F)(F)F)c3)cc2c1=O | -16% | · | · | 1% | · | ·
COc1ccc(CNC(=O)c2cnn(-c3ccccc3)c2-n2cccc2)cc1OC | -7% | · | · | 1% | · | ·
Cc1nc2ccccc2c(=O)n1/N=C/c1c(O)ccc2ccccc12 | 0% | 14% | 0% | 0% | -14% | 6%
O=C(NNc1c2ccccc2nc2ccccc12)C(O)c1ccccc1 (stereo unspecified) | 7% | 10µM* | 0% | -2% | -3% | ·
O=C(Nc1nc(-c2ccccn2)cs1)C12CC3CC(CC(O)(C3)C1)C2 | -8% | -8% | 40µM* | -1% | ? | 8%
CCOC(=O)c1c(C)[nH]c(CCC(=O)NCc2ccc(CC)cc2)c1C | -4% | · | · | -3% | · | ·
O=C(CCc1nc(-c2ccccc2)no1)NCc1ccco1 | -1% | -15%[46.1 µM] | -16% | -1% | 0% | -27%[38.3 µM]
